Compounds with a hit are over-represented: about 8.7% of the library has one in this group of screens.
BAZ2B block: BAZ2B (human) inhibition | Q9UIF8 | AlphaScreen BAZ2B-H3K14Ac peptide displacement | Potency, µM (series often up to 114 µM), for inactives: at the top dose activity change, negative = inhibition, actives largely listed as inhibitors | hit rate 4.4% among 360,000 | AID 504333; also: % is scaled to controls: 0 for no effect and ±100 for the full control effect; nearly all actives have a fitted effect of over 60% in size
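Complex of BAZ2B and biotin-H3K14Ac (50 nM apiece) forms over 30 min at RT, then faces library compounds up to 110 uM for another 30 min; AlphaScreen beads added, 20 min dark incubation, luminescence read.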
12-LOX inh: inhibitors of human 12S-lipoxygenase ALOX12; P18054; purified 12hLO, xylenol orange hydroperoxide absorbance; Potency, µM (series often up to 108 µM), for the others: top-dose activity change, negative = inhibition, actives largely listed as inhibitors; hit rate 1.1% among 580,000; also: % is scaled to controls: 0 for no effect and ±100 for the full control effect
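Purified human 12hLO (150 nM final) in 25 mM Hepes, 0.01% Triton X-100, pH 7.0 was preincubated 15 min at room temperature with compound. Then 40 uM arachidonic acid was added, 30 min. Hydroperoxide was read by Fe-XO absorbance ratio 573/405 nm.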
JMJD2A Tudor inh: blocks the human JMJD2A Tudor domain | O75164 | AlphaScreen JMJD2A-Tudor / H3K4me3 peptide binding | Potency, µM (series often up to 114 µM), for the others: at the top dose activity change, negative = inhibition, usual class: inhibitors | hit rate 4.4% among 390,000 | AID 504339; also: % is scaled to controls: 0 for no effect and ±100 for the full control effect; nearly all actives have a fitted effect of over 50% in size
Sfp PPTase inh: blocks B. subtilis Sfp PPTase activity | hit rate 3.5% among 310,000 | Potency, µM, without a hit: largest response in the series, negative = inhibition, hits mostly inhibitors | Q9F4F7 | AID 1490 | Biochemical Sfp PPTase activity, qHTS;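 also: the enzyme is Sfp with the accession as filed and its product quenches rhodamine fluorescence; 0% = enzyme reaction without inhibitor and -100% = no enzyme wells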
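After 15 min at room temperature with compound, 15 nM Sfp received 5 uM rhodamine-CoA plus 12.5 uM BHQ-2-ybbR (50 mM Hepes pH 7.6, 10 mM MgCl2). Rate came from the fluorescence difference over 30 min, ex 525/em 598 nm.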
G9a inh: G9a (human) methyltransferase inhibition. AID 504332. hit rate 8.8% among 350,000. Potency, µM (titrated, usually from 102 µM), for the others: at the top dose activity, negative = inhibition, usual class: inhibitors. Q96KQ7. G9a H3K9 monomethylation, AlphaScreen, 2 h; also: % is scaled to controls: 0 for no effect and ±100 for the full control effect; nearly all actives have a fitted effect of over 75% in size
Target sequence (Q96KQ7 913-1193 limits assumed): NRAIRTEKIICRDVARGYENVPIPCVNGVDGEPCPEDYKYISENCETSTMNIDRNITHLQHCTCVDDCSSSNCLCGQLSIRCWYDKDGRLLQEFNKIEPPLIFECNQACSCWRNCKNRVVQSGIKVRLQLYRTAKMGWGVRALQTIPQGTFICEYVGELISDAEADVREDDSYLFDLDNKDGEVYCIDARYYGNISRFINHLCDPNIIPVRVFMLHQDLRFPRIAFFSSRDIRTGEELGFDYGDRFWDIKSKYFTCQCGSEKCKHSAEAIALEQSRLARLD
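AlphaScreen read-out: biotin-H3K9 peptide (500 nM) methylation by 20 nM enzyme with 20 uM SAM, 2 h at room temperature after 15 min compound preincubation; anti-monomethyl H3K9 antibody plus donor/acceptor beads, 10 min dark.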
HP1b chromo inh: HP1-beta chromodomain-methylated histone interaction inhibition | P83916 | AlphaScreen HP1-beta / biotin-H3K9me3 peptide binding | Potency, µM (titrated, usually from 114 µM), without a hit: top-dose activity change, negative = inhibition, actives largely listed as inhibitors | hit rate 0.56% among 390,000 | AID 540317; also: nearly all actives have a fitted effect of over 70% in size
Target sequence (P83916 whole entry, looked up): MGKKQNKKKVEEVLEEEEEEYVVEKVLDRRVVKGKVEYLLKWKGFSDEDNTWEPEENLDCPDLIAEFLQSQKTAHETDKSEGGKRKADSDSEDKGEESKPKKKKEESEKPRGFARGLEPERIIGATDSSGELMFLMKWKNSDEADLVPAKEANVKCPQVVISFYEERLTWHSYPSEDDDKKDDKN
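HP1-beta protein (50 nM final) preincubated 30 min at room temperature with biotinylated H3(1-18)K9me3 peptide (50 nM) in PBS pH 7.4, 0.01% Tween-20, then compound added for 30 min. AlphaScreen streptavidin donor/nickel chelate acceptor beads (10 ug/mL final), 30 min dark, luminescence read.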
Numbers without * were called inactive; [ ] = another dose, or the depositor's remark. Calls follow the shape of the dose curve; as a rule, active = well fitted curve in the direction sought with a large enough effect; inconclusive = small, poorly fitted or top-dose-only effect, or another doubt; inactive = no such curve, though single readings can be large; an effect the other way counts as inactive or inconclusive. Potency is read from the fitted curve at half-maximal effect.

How did CCCOc1cccc(C2/C(=C(/O)c3ccc(F)cc3)C(=O)C(=O)N2CCN(C)C)c1 (stereo unspecified) do in these assays?
BAZ2B block: -3%; 12-LOX inh: inconclusive; JMJD2A Tudor inh: 79µM*; Sfp PPTase inh: 10%; G9a inh: inconclusive; HP1b chromo inh: -3%

Results for Cc1ccc(Cl)cc1NC(=O)CCn1cnc2c1c(=O)n(C)c(=O)n2C ?
12-LOX inh: 10%

How did Cc1ccc(C(c2sc3nc(-c4ccco4)nn3c2O)N2CCOCC2)cc1 (stereo unspecified) do in these assays?
BAZ2B block: -1%; 12-LOX inh: 14µM*; JMJD2A Tudor inh: -6%; G9a inh: 12%[59 µM]; HP1b chromo inh: 35%

Results for O=C(NC(=S)NNC(=O)c1ccccc1F)c1cccnc1 ?
BAZ2B block: 5%; 12-LOX inh: inconclusive; JMJD2A Tudor inh: 16µM*; Sfp PPTase inh: inconclusive; G9a inh: 8.9µM*; HP1b chromo inh: -15%

What do the screens show for `COC(=O)c1ccc(CN2C(=O)[C@@H]3C[C@@H](O)CN3C3(CN(Cc4ccccc4F)C3)C2=O)cc1`?
12-LOX inh: -3%

Results for O=C(O)CCCNS(=O)(=O)c1ccc(NCc2ccccc2)c(C(=O)O)c1 ?
BAZ2B block: -36%; 12-LOX inh: 384%; JMJD2A Tudor inh: -9%; Sfp PPTase inh: -5%; G9a inh: 22µM*; HP1b chromo inh: 40%

What do the screens show for `CCOC(=O)c1cc(C#N)c(SC)nc1C`?
BAZ2B block: 11%; 12-LOX inh: 0%; JMJD2A Tudor inh: 16%[57.1 µM]; Sfp PPTase inh: 17%; HP1b chromo inh: 56%

What do the screens show for `C[C@@H](NC(=O)c1ccc(F)cc1)c1onc(-c2ccccc2)c1C(=O)O`?
12-LOX inh: 20%[176 µM]

Results for O=C(COC(=O)/C=C/c1ccc(Br)o1)Nc1ccccc1F ?
BAZ2B block: 56µM*; Sfp PPTase inh: 4%; G9a inh: inconclusive

How did O=c1[nH]c(CN2CCN(c3ccccc3)CC2)nc2scc(-c3ccccc3)c12 do in these assays?
BAZ2B block: -37%; 12-LOX inh: -1%; JMJD2A Tudor inh: inconclusive; Sfp PPTase inh: 2%; G9a inh: inconclusive; HP1b chromo inh: 0%

What do the screens show for `C#CCOc1ccc(C2C(C#N)=C(N)Oc3cc(O)ccc32)cc1` (stereo unspecified)?
BAZ2B block: -12%; 12-LOX inh: 28µM*; JMJD2A Tudor inh: -20%; Sfp PPTase inh: -2%; G9a inh: 21%[0.501 µM]; HP1b chromo inh: 28%

How did COc1ccc(S(=O)(=O)N2CCCCC2)cc1NC(=S)Nc1cccc(Cl)c1C do in these assays?
BAZ2B block: -36%; 12-LOX inh: 40µM*; JMJD2A Tudor inh: -23%; Sfp PPTase inh: -7%; G9a inh: -9%[59 µM]; HP1b chromo inh: -22%

How did CC(C)c1noc(C2CCCN(S(=O)(=O)c3ccc4c(c3)CCC4)CCC(=O)NCC2)n1 (stereo unspecified) do in these assays?
12-LOX inh: -12%

How did O=C(c1cc2ccccc2[nH]1)N1CCC2(CCCCO2)CC1 do in these assays?
12-LOX inh: 11%

Results for COc1ccc(-c2noc(-c3ccc(S(=O)(=O)N4CCOCC4)o3)n2)cc1 ?
12-LOX inh: -29%

Results for O=C(c1cccc(OC(F)(F)F)c1)N1CCN(c2cc(-c3ccc(F)cc3)[nH]n2)CC1 ?
12-LOX inh: 67%

Results for NC(=O)CN1CCC(c2nc(-c3ccc4nc[nH]c4c3)no2)CC1 ?
12-LOX inh: -1%

How did CCOC(=O)c1c(/N=C/c2cccc([N+](=O)[O-])c2O)sc2c1CCC2 do in these assays?
BAZ2B block: inconclusive; 12-LOX inh: inconclusive; JMJD2A Tudor inh: inconclusive; Sfp PPTase inh: 18µM*; HP1b chromo inh: inconclusive

Results for CSCC[C@@H](C(=O)NCc1cccs1)N1Cc2ccccc2C1=O ?
BAZ2B block: -9%; 12-LOX inh: 8%; JMJD2A Tudor inh: -23%; Sfp PPTase inh: 16%; G9a inh: 50µM*; HP1b chromo inh: 8%

Assay outcomes from PubChem.
